According to the supplement of paper PMC10849652:
Of roughly 8,800 targets only a part is listed; those with a hit were picked by preference. About 0.5% of all pairs of compound and target were hits. A number with no mark means an inactive call.

The targets below were run with NCC(=O)Nc1ccc(-n2nc(C(F)(F)F)cc2-c2ccc3c(ccc4ccccc43)c2)cc1 (assay: log2 fold change, soluble protein after heating vs DMSO (PISA); higher = thermal stabilisation; K562 lysate, 10 uM; active = over 0.2 and 3.5 SD of the protein, either way, in both replicates (recomputed)).
Outline: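 Values give the log-two fold change in thermal stability against solvent controls, from duplicates. Crude K562 extract at 1 mg/mL protein, made by dounce homogenisation in PBS pH 7.4 with 1 mM MgCl2, was treated with 10 μM compound for 30 min. After 3 min heating across 48°C-58°C, aliquots were pooled, adjusted to 0.5% NP-40 at 4°C and centrifuged at 21,000xg for 90 min. The supernatant was measured by TMTpro 16plex LC-MS/MS with channel sums equalised.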

UniProt Q15653, sequence (Q15653 whole entry, looked up): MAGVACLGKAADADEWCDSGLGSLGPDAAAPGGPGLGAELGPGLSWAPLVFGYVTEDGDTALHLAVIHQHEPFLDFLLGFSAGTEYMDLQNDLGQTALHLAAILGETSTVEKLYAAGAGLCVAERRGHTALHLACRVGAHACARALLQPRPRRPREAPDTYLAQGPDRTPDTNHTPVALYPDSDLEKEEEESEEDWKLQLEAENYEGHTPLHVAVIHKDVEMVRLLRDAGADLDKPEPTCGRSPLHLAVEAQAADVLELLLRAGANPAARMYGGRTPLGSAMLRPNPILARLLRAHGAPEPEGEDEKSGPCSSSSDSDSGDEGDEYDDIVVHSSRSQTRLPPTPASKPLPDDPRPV
UniProt Q9H3P2, sequence (Q9H3P2 whole entry, looked up): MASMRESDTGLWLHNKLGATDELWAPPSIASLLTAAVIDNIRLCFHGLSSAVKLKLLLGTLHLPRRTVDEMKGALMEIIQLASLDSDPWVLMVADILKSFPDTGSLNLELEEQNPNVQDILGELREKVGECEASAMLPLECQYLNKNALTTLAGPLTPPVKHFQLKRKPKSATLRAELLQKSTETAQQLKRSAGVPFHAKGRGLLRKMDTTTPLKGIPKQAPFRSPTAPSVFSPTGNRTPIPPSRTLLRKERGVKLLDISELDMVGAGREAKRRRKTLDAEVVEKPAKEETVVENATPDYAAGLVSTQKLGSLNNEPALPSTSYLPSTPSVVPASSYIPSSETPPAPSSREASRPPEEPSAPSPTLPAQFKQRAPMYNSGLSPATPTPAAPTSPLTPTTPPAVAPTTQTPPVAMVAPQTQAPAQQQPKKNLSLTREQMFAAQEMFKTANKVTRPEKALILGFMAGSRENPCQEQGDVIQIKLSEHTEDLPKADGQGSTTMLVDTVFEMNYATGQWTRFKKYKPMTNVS
UniProt Q6N063, sequence (Q6N063 whole entry, looked up): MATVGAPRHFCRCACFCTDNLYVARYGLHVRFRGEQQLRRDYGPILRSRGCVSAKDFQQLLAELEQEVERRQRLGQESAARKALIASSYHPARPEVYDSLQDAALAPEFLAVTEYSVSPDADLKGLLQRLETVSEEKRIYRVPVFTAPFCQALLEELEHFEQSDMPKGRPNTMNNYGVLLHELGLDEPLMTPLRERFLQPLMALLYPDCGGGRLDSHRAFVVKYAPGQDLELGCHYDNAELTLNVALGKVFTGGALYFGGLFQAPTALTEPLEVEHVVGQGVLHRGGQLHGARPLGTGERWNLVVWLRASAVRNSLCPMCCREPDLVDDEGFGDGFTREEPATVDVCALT
UniProt P04181, sequence (P04181 whole entry, looked up): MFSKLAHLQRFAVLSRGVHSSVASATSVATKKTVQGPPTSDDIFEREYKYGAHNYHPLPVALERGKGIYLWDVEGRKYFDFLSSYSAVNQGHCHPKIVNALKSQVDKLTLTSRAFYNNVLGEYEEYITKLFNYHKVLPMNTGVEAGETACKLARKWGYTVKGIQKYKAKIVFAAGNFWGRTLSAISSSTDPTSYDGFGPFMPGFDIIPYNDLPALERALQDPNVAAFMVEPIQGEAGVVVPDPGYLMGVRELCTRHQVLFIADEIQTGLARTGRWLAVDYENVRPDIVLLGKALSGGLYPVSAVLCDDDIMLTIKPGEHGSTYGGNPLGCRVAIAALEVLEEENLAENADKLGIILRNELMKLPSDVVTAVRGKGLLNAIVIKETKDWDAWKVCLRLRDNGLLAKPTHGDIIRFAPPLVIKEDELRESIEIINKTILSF
UniProt Q92621, sequence (Q92621 whole entry, looked up): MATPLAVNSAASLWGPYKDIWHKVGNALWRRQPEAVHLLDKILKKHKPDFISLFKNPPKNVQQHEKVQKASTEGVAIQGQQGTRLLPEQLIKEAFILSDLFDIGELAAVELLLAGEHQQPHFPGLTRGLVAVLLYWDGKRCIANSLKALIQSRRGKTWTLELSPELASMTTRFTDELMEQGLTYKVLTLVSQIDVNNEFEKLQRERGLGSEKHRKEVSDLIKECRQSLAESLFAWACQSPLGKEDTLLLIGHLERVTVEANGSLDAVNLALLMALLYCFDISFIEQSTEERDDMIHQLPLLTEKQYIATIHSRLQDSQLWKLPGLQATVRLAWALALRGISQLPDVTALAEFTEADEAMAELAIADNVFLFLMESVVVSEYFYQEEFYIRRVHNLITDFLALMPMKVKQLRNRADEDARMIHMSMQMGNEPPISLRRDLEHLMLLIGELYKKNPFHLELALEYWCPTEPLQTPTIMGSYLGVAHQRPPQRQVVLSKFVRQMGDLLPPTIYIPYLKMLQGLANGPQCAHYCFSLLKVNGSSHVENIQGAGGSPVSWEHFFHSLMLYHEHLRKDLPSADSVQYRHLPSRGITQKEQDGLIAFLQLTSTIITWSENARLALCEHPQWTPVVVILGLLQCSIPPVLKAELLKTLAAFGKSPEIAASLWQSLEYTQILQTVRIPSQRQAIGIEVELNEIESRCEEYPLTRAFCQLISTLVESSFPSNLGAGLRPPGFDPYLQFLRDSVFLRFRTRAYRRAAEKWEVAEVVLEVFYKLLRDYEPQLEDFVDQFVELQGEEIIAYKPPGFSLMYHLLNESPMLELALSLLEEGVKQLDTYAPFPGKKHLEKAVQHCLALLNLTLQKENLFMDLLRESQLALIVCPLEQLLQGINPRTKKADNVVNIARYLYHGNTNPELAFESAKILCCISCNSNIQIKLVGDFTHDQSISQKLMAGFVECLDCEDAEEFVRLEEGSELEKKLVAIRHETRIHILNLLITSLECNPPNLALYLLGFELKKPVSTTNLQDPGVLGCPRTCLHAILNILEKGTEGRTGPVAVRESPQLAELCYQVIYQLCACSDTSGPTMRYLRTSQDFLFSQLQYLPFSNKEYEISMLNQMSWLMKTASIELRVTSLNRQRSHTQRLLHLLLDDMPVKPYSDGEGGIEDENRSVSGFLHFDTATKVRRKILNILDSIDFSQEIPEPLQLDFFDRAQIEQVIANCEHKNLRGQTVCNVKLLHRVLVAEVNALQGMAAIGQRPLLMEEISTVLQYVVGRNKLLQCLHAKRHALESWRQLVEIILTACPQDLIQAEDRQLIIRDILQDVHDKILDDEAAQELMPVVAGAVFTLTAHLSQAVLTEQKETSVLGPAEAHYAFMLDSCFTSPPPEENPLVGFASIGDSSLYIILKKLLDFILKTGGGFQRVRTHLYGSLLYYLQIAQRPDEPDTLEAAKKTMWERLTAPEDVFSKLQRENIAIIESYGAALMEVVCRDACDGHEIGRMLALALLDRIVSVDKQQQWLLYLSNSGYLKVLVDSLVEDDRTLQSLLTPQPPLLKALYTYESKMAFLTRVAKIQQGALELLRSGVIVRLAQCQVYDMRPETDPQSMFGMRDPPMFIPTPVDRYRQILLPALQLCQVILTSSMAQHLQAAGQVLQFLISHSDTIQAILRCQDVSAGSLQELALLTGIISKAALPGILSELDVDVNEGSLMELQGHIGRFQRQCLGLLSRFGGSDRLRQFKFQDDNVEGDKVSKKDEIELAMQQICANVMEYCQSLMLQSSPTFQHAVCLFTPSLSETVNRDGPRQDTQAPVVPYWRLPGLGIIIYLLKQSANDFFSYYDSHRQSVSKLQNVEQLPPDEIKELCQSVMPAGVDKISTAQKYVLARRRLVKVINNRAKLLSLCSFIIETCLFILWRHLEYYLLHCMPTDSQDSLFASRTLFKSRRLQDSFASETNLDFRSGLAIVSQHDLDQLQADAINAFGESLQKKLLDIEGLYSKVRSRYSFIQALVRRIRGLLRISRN
UniProt Q6IBW4, sequence (Q6IBW4 whole entry, looked up): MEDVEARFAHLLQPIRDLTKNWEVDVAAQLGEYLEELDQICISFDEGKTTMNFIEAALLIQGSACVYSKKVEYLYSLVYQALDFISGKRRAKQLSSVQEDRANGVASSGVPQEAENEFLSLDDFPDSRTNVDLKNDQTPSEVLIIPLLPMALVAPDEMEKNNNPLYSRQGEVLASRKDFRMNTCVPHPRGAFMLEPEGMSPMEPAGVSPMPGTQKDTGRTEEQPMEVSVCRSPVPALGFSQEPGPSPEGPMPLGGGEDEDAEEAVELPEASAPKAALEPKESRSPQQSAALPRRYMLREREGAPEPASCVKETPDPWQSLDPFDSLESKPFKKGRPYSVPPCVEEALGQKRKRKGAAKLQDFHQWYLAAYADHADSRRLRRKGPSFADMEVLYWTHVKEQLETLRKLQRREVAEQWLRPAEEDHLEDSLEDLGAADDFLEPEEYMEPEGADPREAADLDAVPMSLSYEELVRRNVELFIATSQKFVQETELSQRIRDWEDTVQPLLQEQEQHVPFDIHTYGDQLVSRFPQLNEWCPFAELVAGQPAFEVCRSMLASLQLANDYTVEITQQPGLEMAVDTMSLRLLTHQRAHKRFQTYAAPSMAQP
UniProt P80303, sequence (P80303 whole entry, looked up): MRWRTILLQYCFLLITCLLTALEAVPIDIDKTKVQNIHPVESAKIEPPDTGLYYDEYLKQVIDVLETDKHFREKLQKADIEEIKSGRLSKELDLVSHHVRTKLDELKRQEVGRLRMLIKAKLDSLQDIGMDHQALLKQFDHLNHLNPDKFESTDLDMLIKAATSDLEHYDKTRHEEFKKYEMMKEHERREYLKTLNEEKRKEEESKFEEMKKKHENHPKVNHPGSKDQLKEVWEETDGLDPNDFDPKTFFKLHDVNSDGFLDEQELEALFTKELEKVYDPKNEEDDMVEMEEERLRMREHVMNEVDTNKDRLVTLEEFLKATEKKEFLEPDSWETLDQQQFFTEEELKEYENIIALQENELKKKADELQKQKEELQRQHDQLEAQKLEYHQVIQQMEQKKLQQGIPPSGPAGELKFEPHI
UniProt Q9Y5N5, sequence (Q9Y5N5 whole entry, looked up, one chain of several): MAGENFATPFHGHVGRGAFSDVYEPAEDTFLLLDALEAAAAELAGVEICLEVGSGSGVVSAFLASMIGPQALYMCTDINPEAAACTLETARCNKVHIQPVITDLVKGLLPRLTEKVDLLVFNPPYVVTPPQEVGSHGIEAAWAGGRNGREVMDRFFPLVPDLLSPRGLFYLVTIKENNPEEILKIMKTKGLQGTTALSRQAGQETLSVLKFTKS
UniProt P03928, sequence (P03928 whole entry, looked up): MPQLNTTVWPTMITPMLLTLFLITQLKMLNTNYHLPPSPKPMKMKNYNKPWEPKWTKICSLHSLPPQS

Target | log2 fold change
MRPL53 (UniProt Q96EL3) | -0.052
PAK1 (UniProt Q13153) | 0.008
MVB12A (UniProt Q96EY5) | -0.002
MYO9A isoform 4 (UniProt B2RTY4) | -0.051
MRPS31 (UniProt Q92665) | 0.058
MYO1D (UniProt O94832) | 0.046
NSUN2 (UniProt Q08J23) | 0.004
MSH2 (UniProt P43246) | 0.006
NF1 (UniProt P21359) | 0.03
OARD1 (UniProt Q9Y530) | -0.021
MT-ATP8 (UniProt P03928) | 0.056
NOB1 (UniProt Q9ULX3) | 0.017
NDUFAF5 (UniProt Q5TEU4) | -0.023
NCAPH2 (UniProt Q6IBW4) | 0.052
NCAPG2 (UniProt Q86XI2) | 0.002
OSGEP (UniProt Q9NPF4) | -0.001
OGFOD2 (UniProt Q6N063) | 0.023

Target | log2 fold change
ORC5 (UniProt O43913) | 0.023
MRPL58 (UniProt Q14197) | 0.02
NUCB2 (UniProt P80303) | 0
NFKBIB (UniProt Q15653) | -0.052
MYO10 (UniProt Q9HD67) | 0.401
OCRL (UniProt Q01968) | 0.134
NFAT5 isoform 5 (UniProt O94916) | 0.033
OLA1 (UniProt Q9NTK5) | 0.03
OAT (UniProt P04181) | 0.053
PANK1 (UniProt Q8TE04) | 0.01
MTHFD1L (UniProt B7ZM99) | 0.031
NUSAP1 (UniProt Q9BXS6) | 0.01
NUP205 (UniProt Q92621) | 0.003
N6AMT1 (UniProt Q9Y5N5) | -0.043
NARF (UniProt Q9UHQ1) | -0.05
NBEAL2 (UniProt Q6ZNJ1) | -0.025
NELFA (UniProt Q9H3P2) | -0.057
